Assay outcomes: PubChem BioAssay, National Center for Advancing Translational Sciences (NCATS)
Tau fibril FP = inhibitors of human tau fibril formation | K18 P301L tau heparin fibrillization, Alexa594 FP, 6 h | P10636 | actives 0.39% (n = 280,000) | Potency, µM (top dose mostly 57.7 µM), inactives show at the highest dose activity, negative = inhibition, hits mostly inhibitors; note: nearly all actives have a fitted effect of over 55% in size
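Human K18 P301L fragment (15 uM unlabeled plus 0.24 uM Alexa 594-labeled) in 100 mM sodium acetate pH 7 with compound, aggregation induced by 20 uM heparin for 6 hr at 37 C. ThT (30 uM) added for 1 hr, then Alexa 594 FP read.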
ALDH1A1 block = inhibitors of human aldehyde dehydrogenase 1A1; Potency, µM (top dose mostly 75.3 µM), for the others: top-dose activity, negative = inhibition, hits mostly inhibitors; AID 1030; actives 7.3% (n = 220,000); Purified ALDH1A1, NADH fluorescence, propionaldehyde substrate; active = well fitted inhibition curve with a large enough effect, not every such curve was filed as active; inconclusive = small, poorly fitted or top-dose-only effect, or another doubt; inactive = no such curve, though single readings can be large or run the other way;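 note: plate controls were no enzyme wells and a reference inhibitor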
NPSR antag = blocks cAMP signaling of the human neuropeptide S receptor; CHO-NPSR cells, cAMP TR-FRET, antagonist mode; actives 1% (n = 220,000); AID 1461; Potency, µM (titrated, usually from 38.3 µM), without a hit: top-dose activity change, negative = inhibition, actives largely listed as inhibitors; note: nearly all actives have a fitted effect of over 50% in size
Target sequence (Q6W5P4 whole entry, looked up): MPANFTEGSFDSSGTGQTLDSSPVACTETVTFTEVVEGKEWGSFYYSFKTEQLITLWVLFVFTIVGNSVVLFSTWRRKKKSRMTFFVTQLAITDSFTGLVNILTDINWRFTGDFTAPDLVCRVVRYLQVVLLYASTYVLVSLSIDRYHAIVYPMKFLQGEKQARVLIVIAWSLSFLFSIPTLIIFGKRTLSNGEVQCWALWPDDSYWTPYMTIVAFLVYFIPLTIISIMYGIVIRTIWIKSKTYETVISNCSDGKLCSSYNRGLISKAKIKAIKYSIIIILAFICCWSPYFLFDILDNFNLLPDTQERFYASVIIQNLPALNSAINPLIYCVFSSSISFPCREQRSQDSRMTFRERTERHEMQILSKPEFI
Tau fluor counter = counter-screen for tau fibril formation inhibitors. actives 0.93% (n = 280,000). Potency, µM (highest dose often 57.7 µM), inactives show top-dose activity change, negative = decrease. tau K18 P301L Alexa594 fluorescence, heparin fibrillization. AID 1463; note: nearly all actives have a fitted effect of over 55% in size
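Human K18 P301L tau (15 uM unlabeled plus 0.24 uM Alexa 594-labeled, final) in 100 mM sodium acetate pH 7 was mixed with compound and 20 uM heparin and incubated 6 hr at 37 C.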
Tau ThT inhib = blocks human tau fibril formation measured by thioflavin T. actives 2.1% (n = 270,000). recombinant tau K18 P301L (four-repeat tau fragment), heparin-induced fibrillization, ThT fluorescence. Potency, µM (doses to about 57.4 µM), for the others: top-dose activity, negative = inhibition, usual class: inhibitors. P10636. AID 1460; note: nearly all actives have a fitted effect of over 55% in size
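Heparin-induced (20 uM) aggregation of recombinant human K18 P301L tau, 15 uM unlabeled with 0.24 uM labeled, pH 7 acetate buffer, 6 hr at 37 C with compound. Fibrils quantified by 30 uM ThT fluorescence after 1 hr ambient incubation.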
HPGD inh = HPGD (human) dehydrogenase inhibition | P15428 | purified HPGD, NADH fluorescence kinetic, PGE2 substrate | Potency, µM, without a hit: at the highest dose activity change, negative = inhibition, actives largely listed as inhibitors | actives 4.3% (n = 150,000); active = well fitted inhibition curve with a large enough effect, not every such curve was filed as active; inconclusive = small, poorly fitted or top-dose-only effect, or another doubt; inactive = no such curve, though single readings can be large or run the other way
Target sequence (P15428 whole entry, looked up): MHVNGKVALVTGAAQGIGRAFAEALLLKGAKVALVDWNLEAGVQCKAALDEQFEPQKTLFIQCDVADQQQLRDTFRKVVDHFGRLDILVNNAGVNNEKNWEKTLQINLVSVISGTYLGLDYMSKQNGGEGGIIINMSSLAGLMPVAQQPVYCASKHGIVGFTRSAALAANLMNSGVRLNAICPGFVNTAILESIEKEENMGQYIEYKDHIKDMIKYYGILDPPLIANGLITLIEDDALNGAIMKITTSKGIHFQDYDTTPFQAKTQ
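20 nM HPGD preincubated 15 min at room temperature with compound in 50 mM Tris-HCl pH 8, 0.01% Tween 20. Started with 1 mM NAD+ and 30 uM prostaglandin E2; NADH fluorescence (360/450 nm) read 5 times over 30-s intervals, last minus first.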
An asterisk follows results filed as active; ? = inconclusive; · = no result shown; [ ] = another dose, or the depositor's remark. In the library only some 9.5% were active in any assay of this set; here they are far more common. Unless noted, calls come from the whole dose curve; as a rule, active = well fitted curve in the direction sought with a large enough effect; inconclusive = small, poorly fitted or top-dose-only effect, or another doubt; inactive = no such curve, though single readings can be large; an effect the other way counts as inactive or inconclusive. Unless noted, % is set by controls: 0 for no effect and ±100 for the full control effect; potency is the fitted concentration of half-maximal effect.

SMILES	Tau fibril FP	ALDH1A1 block	NPSR antag	Tau fluor counter	Tau ThT inhib	HPGD inh
Cc1cccc(Nc2n[nH]c(C)c2[N+](=O)[O-])c1	5%	0%	28%	3%	8%	11µM*
CCc1ccc(NS(=O)(=O)c2ccc3[nH]c4c(c3c2)CCCCCC4)cc1	?	·	·	?	18%	·
Cc1ccc(-n2c(=S)[nH]c3c(oc4ccccc43)c2=O)cc1	-3%	8%	?	-3%	3%	·
Cc1ccc(O)c(N=NC2=C(O)CC(C)(C)CC2=O)c1	-3%	6.3µM*	-17%	-13%	?	-19%
CCOc1ccccc1Nc1ccc(N)cc1S(=O)(=O)O	·	-6%[13.5 µM]	·	·	·	-10%
Brc1cc2c(cc1/C=N/Nc1nc(N3CCCC3)nc(N3CCOCC3)n1)OCO2	0%	14µM*	-27%[46.1 µM]	-6%	-12%	-7%
CCOC(=O)c1sc2cc([N+](=O)[O-])cc(SCC(=O)OC)c2c1N	-9%	?	-19%[46.1 µM]	?	7.1µM*	?
CCOC(=O)C1CCN(C(=O)N(C)C)CC1	8%	6%	-16%[46.1 µM]	0%	?	-17%
Cc1ccc2cc(C(c3nnnn3C3CCCC3)N3CCN(c4ccccc4)CC3)c(=O)[nH]c2c1 (stereo not given)	-2%	8.9µM*	?	-9%	-18%	-9%
COc1ccc(N2CCN(C(=O)c3cc4c(=O)n(Cc5cccs5)ccc4nc3C)CC2)cc1	8%	·	·	-11%	-15%	·
CC(C)NC(=S)N1CCN(Cc2ccc3c(c2)OCO3)CC1	-8%	22µM*	6%	-8%	-12%	·
O=C(O)C[n+]1ccccc1	·	8%[13.5 µM]	·	·	·	-15%
COC(CNC(=O)c1ccc2c3c(onc13)-c1ccccc1C2=O)OC	?	·	?	16µM*[quencher]	16µM*	·
Cc1ccccc1CNc1ccc(C(CC(N)=O)NC(=O)c2ccccc2)cc1[N+](=O)[O-] (stereo not given)	3%	·	-38%	-21%	?	·
CC(C)NCC(O)Cn1c2c(c3ccccc31)CCc1c-2cnn1-c1ccccc1 (stereo not given)	10%	?	?	?	16µM*	?
Cc1cc(-c2csc(N)n2)c(C)n1C	?	?	-20%[46.1 µM]	?	32µM*	-1%
C[C@H](CCC(=O)O)[C@H]1CC[C@]2(C)[C@@H]3C(=O)C[C@H]4C(C)(C)[C@@H](O)CC[C@]4(C)[C@H]3C(=O)C[C@@]12C	·	1%[13.5 µM]	·	·	·	-6%
COc1ccc(-c2cc(-c3cc(OC)ccc3O)[nH]n2)cc1	0%	-14%	?	16µM*[quencher]	?	?
Cc1ccc(S(=O)(=O)NC(=O)O[C@@H]2C(=O)c3cc(Br)ccc3O[C@H]2c2ccc3c(c2)OCO3)cc1	-3%	-4%	·	-10%	?	-13%
COc1ccc(C(=O)c2ccc(OC)c(N)c2)cc1N	5%	20µM*	3%[46.1 µM]	-12%	-5%	-32%
Cc1ccc(NC(=O)c2ccc(NC(=O)N3CCSc4ncccc43)cc2)c(Cl)c1	-6%	·	·	-21%	-2%	·
CCN(CC)S(=O)(=O)c1ccc(OC)c(NC(=O)CSc2ccccc2)c1	5%	-11%	-14%[46.1 µM]	-18%	-9%	-15%
COc1ccc(Cl)cc1NC(=O)N1CCC(CN2CCCCCC2)CC1	-11%	·	·	-11%	?	·
CCCCC[C@H](O)/C=C/[C@H]1OC(O)C[C@H](O)[C@@H]1C/C=C\CCCC(=O)O (stereo not given in full)	-8%	-1%	·	-7%	-1%	-6%
Cc1cccc(C(=O)NC(=S)Nc2ccc(S(=O)(=O)N(C)c3ccccc3)cc2)c1	-17%	20µM*	-24%[46.1 µM]	?	-15%	-14%
SMILES	Tau fibril FP	ALDH1A1 block	NPSR antag	Tau fluor counter	Tau ThT inhib	HPGD inh
Cc1ccc(S(=O)(=O)N(C)Cc2ccc(-c3nnc4n3CCC4)cc2)cc1	2%	-9%	-26%[7.67 µM]	-6%	-13%	4.5µM*
O=C(CCc1ccccc1)OCC(=O)c1ccc([N+](=O)[O-])cc1	-8%	8.9µM*	11%	-26%	?	·
O=C(c1ccc(Cl)nc1)N1CCc2ccccc2C1	-4%	-1%	-1%[46.1 µM]	-7%	-13%	7.9µM*
COc1cc(C=O)ccc1OCCCCOc1ccccc1[N+](=O)[O-]	-3%	5µM*	-6%	0%	?	-26%
CC(C)C[C@@H](CC(=O)N[C@@H](CCC(=O)O)CC(=O)O)NC(=O)[C@@H]1CCCC[C@H]1NC(=O)C[C@@H](NC(=O)C[C@H](Cc1ccccc1)NC(=O)[C@@H]1CCCC[C@H]1N)C(C)C	-7%	13%	·	2%	-1%	-5%
COc1cccc(N2CCN(C(=O)CCS(=O)(=O)c3ccc4c(c3)CC(=O)N4C)CC2)c1	-1%	·	·	-4%	-12%	·
CCOc1ccc(S(=O)(=O)NCc2cccnc2)cc1C	0%	?	17%	-1%	-4%	·
C/C(CC1CC(C)OC1=O)=N\NC(N)=S (stereo not given)	-1%	11%	49%	7%	8%	-8%
COc1cc(/C=C2\C(=O)N(c3ccc(S(N)(=O)=O)cc3)N=C2C)ccc1OC(=O)c1ccco1	5%	?	-24%	?	?	·
Cc1ccc2c(CNCCc3ccco3)c(C(=O)O)n(Cc3ccc(F)cc3)c2c1	5%	·	·	-2%	0%	·
CCOc1ccc(NC(=O)c2c(NCc3cccnc3)sc3c2CCCC3)cc1	-11%	·	·	-29%	?	·
O=C(c1cncc(Br)c1)N1CCc2ccccc2C1	-10%	6%	3%[46.1 µM]	-8%	-9%	10µM*
CCN(CC)c1ccc(C=Nc2ccc(C#N)cc2)c(O)c1	-2%	35µM*	-30%[46.1 µM]	-3%	?	28µM*
COc1ccc(OC)c(N=c2ssnc2Cl)c1	?	1.6µM*	-22%[46.1 µM]	-26%	11µM*	3.2µM*
COc1ccccc1NC(=O)CC1Nc2ccccc2NC1=O (stereo not given)	1%	28µM*	-15%[46.1 µM]	-13%	?	?
Cc1ccc(C)c(/C(=N\N=C(N)N)C2CC2)c1	·	5%[13.5 µM]	·	·	·	-5%
COC(=O)c1c(NC(=O)Nc2ccc(Cl)cc2)sc(C)c1C	-16%	-16%	10µM*	?	-17%	-22%
Cn1cccc1C(=O)N1CCC2(CCN(C(=O)Nc3cccc(C#N)c3)CC2)CC1	·	-7%	·	·	·	-1%
O=C(O)CCc1ccc(-c2ccccc2)o1	-9%	3.5µM*	-7%[46.1 µM]	1%	?	-25%
CC(C)C(=O)OCC(=O)Nc1ccc(N=Nc2ccccc2)cc1	?	?	-11%	?	7.9µM*	-14%
Cn1nccc1C(=O)NC(=S)Nc1sc2c(c1C#N)CCCCC2	-5%	?	4%[46.1 µM]	-14%	-19%	-6%
Cc1onc(-c2cccc(Cl)c2Cl)c1C(=O)O/N=C(\N)c1ccc([N+](=O)[O-])o1	?	5µM*	?	?	-7%	·
